Measurements taken from PubChem BioAssay AID624490 (Broad Institute, 2012).
Measured potencies and affinities stand elsewhere. The source made the active and inactive calls.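 How the source made its calls: active means compounds whose fitted half-maximal drop in cell ATP occurs at no more than twice the top tested dose; inconclusive means flat moderate signal drop, or unreliable curve fit; inactive means the rest.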

Test: A375 melanoma cell cytotoxicity, dose response, counter-screen for MITF inhibitor project, CellTiter-Glo luminescence, dry powder, set 7 (AID 624490)
Conditions: A375 viability, ATP luminescence (CellTiter-Glo), 24 h; series mostly up to 35 µM

Compound	outcome
NC1=C(NS(=O)(=O)c2ccc(Br)cc2)C(=O)c2ccccc2C1=O	inactive
NC1=C(NS(=O)(=O)c2ccc(Br)s2)C(=O)c2ccccc2C1=O	inactive
O=C1C(Nc2ccccc2)=C(c2ccccc2)C(=O)c2ccccc21	inactive
